In PubChem BioAssay AID1159580 (chemical genetic matrix, 2015):
Values joined by “and” are separate entries in the source; they are usually repeats but may differ in a detail not shown here. Equal values may be shown once. Among all 5,500 compounds or so, about 2,000 (36%) were called active. Not shown: some 18% with an inconclusive outcome. Cut-off read from the data, not from the text of the source: active = normalized growth mostly below about 0.91 (no sharp cut-off); inconclusive = no clear call, values can overlap the other calls; inactive = mostly above about 0.92. This is one part of the list.

Assay: chemical genetic growth profiling, strain panel (AID 1159580);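 note: tested at 20 µM; growth read once vehicle control cultures reached saturation at 30 °C; 1 = growth at the plate median or of vehicle wells; lower values mean less growth of the strain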
Conditions: growth OD

Measured: normalized growth

O=C(O)c1cc(=O)c2ccccc2[nH]1
inactive: S. cerevisiae deletion strains, locus YJR075W, strain HOC1, stronger effect = lower value 0.999 | S. cerevisiae deletion strains, locus YKL009W, strain mrt4, stronger effect = lower value 1.01 | S. cerevisiae deletion strains, locus YKL068W, stronger effect = lower value 0.991 | S. cerevisiae deletion strains, locus YKL085W, strain MDH1 (second series), stronger effect = lower value 0.998 | S. cerevisiae deletion strains, locus YKL085W, strain MDH1, stronger effect = lower value 0.998 | S. cerevisiae deletion strains, locus YKL160W, strain elf1, stronger effect = lower value 0.993 | S. cerevisiae deletion strains, locus YKL190W, strain CNB1, stronger effect = lower value 1 | S. cerevisiae deletion strains, locus YKR001C, strain vps1, stronger effect = lower value 1.01 | S. cerevisiae deletion strains, locus YKR026C, strain gcn3, stronger effect = lower value 0.98 | S. cerevisiae deletion strains, locus YKR091W, strain srl3, stronger effect = lower value 0.993 | S. cerevisiae deletion strains, locus YLL001W, strain dnm1, stronger effect = lower value 0.991 | S. cerevisiae deletion strains, locus YLL026W, stronger effect = lower value 0.994 | S. cerevisiae deletion strains, locus YLL041C, strain sdh2, stronger effect = lower value 0.98 | S. cerevisiae deletion strains, locus YLR027C, strain aat2, stronger effect = lower value 0.989 | S. cerevisiae deletion strains, locus YLR039C, strain RIC1, stronger effect = lower value 1.01 | S. cerevisiae deletion strains, locus YLR058C, strain SHM2, stronger effect = lower value 0.972 | S. cerevisiae deletion strains, locus YLR102C, strain apc9, stronger effect = lower value 1 | S. cerevisiae deletion strains, locus YLR113W, strain HOG1, stronger effect = lower value 1.01 | S. cerevisiae deletion strains, locus YLR221C, strain rsa3, stronger effect = lower value 0.973 | S. cerevisiae deletion strains, locus YLR258W, strain gsy2, stronger effect = lower value 0.98 | S. cerevisiae deletion strains, locus YLR262C, strain YPT6 (second series), stronger effect = lower value 1.04 | S. cerevisiae deletion strains, locus YLR262C, strain YPT6, stronger effect = lower value 1 | S. cerevisiae deletion strains, locus YLR268W, strain sec22, stronger effect = lower value 1.01 | S. cerevisiae deletion strains, locus YLR320W, strain mms22, stronger effect = lower value 0.977 | S. cerevisiae deletion strains, locus YLR330W, strain CHS5, stronger effect = lower value 0.989 | S. cerevisiae deletion strains, locus YLR342W, strain FKS1 (second series), stronger effect = lower value 1.01 | S. cerevisiae deletion strains, locus YLR342W, strain FKS1, stronger effect = lower value 0.986 | S. cerevisiae deletion strains, locus YLR357W, strain rsc2, stronger effect = lower value 0.936 | S. cerevisiae deletion strains, locus YLR370C, strain arc18, stronger effect = lower value 0.987 | S. cerevisiae deletion strains, locus YLR371W, strain rom2, stronger effect = lower value 0.986 | S. cerevisiae deletion strains, locus YLR384C, strain iki3, stronger effect = lower value 0.942 | S. cerevisiae deletion strains, locus YLR418C, strain cdc73, stronger effect = lower value 1.05 | S. cerevisiae deletion strains, locus YML016C, strain PPZ1, stronger effect = lower value 0.984 | S. cerevisiae deletion strains, locus YML032C, strain rad52, stronger effect = lower value 0.976 | S. cerevisiae deletion strains, locus YML120C, strain ndi1, stronger effect = lower value 0.99 | S. cerevisiae deletion strains, locus YML124C, strain tub3, stronger effect = lower value 0.992 | S. cerevisiae deletion strains, locus YMR058W, strain fet3, stronger effect = lower value 0.99 | S. cerevisiae deletion strains, locus YMR078C, strain ctf18, stronger effect = lower value 0.984 | S. cerevisiae deletion strains, locus YMR125W, strain sto1, stronger effect = lower value 0.972 | S. cerevisiae deletion strains, locus YMR129W, stronger effect = lower value 1 | S. cerevisiae deletion strains, locus YMR205C, strain PFK2, stronger effect = lower value 0.986 | S. cerevisiae deletion strains, locus YMR223W, strain ubp8, stronger effect = lower value 0.985 | S. cerevisiae deletion strains, locus YMR231W, strain pep5, stronger effect = lower value 0.973 | S. cerevisiae deletion strains, locus YMR263W, strain SAP30, stronger effect = lower value 0.988 and 0.996 | S. cerevisiae deletion strains, locus YMR307W, strain GAS1, stronger effect = lower value 1.09 | S. cerevisiae deletion strains, locus YNL067W, strain RPL9B, stronger effect = lower value 0.998 | S. cerevisiae deletion strains, locus YNL071W, strain lat1, stronger effect = lower value 1.01 | S. cerevisiae deletion strains, locus YNL128W, strain TEP1, stronger effect = lower value 0.963 | S. cerevisiae deletion strains, locus YNL153C, strain GIM3, stronger effect = lower value 1 and 1.01 | S. cerevisiae deletion strains, locus YNL175C, strain NOP13, stronger effect = lower value 0.978 | S. cerevisiae deletion strains, locus YNL183C, strain NPR1, stronger effect = lower value 0.893 | S. cerevisiae deletion strains, locus YNL197C, strain WHI3, stronger effect = lower value 0.981 | S. cerevisiae deletion strains, locus YNL209W, strain ssb2, stronger effect = lower value 0.989 | S. cerevisiae deletion strains, locus YNL224C, strain SQS1, stronger effect = lower value 0.989 | S. cerevisiae deletion strains, locus YNL233W, strain BNI4, stronger effect = lower value 0.993 | S. cerevisiae deletion strains, locus YNL248C, strain rpa49, stronger effect = lower value 0.987 | S. cerevisiae deletion strains, locus YNL250W, strain rad50, stronger effect = lower value 0.976 | S. cerevisiae deletion strains, locus YNL271C, strain bni1, stronger effect = lower value 0.997 | S. cerevisiae deletion strains, locus YNL298W, strain CLA4, stronger effect = lower value 1 | S. cerevisiae deletion strains, locus YNL307C, strain MCK1, stronger effect = lower value 0.998 | S. cerevisiae deletion strains, locus YNL322C, strain KRE1 (second series), stronger effect = lower value 0.975 | S. cerevisiae deletion strains, locus YNL322C, strain KRE1, stronger effect = lower value 0.991 and 1 | S. cerevisiae deletion strains, locus YNR049C, strain mso1, stronger effect = lower value 0.983 | S. cerevisiae deletion strains, locus YNR052C, strain pop2, stronger effect = lower value 1 | S. cerevisiae deletion strains, locus YOL006C, strain TOP1, stronger effect = lower value 1 | S. cerevisiae deletion strains, locus YOL012C, strain htz1 1.51 | S. cerevisiae deletion strains, locus YOL147C, strain pex11, stronger effect = lower value 0.999 | S. cerevisiae deletion strains, locus YOR001W, strain rrp6, stronger effect = lower value 0.954 | S. cerevisiae deletion strains, locus YOR061W, strain CKA2, stronger effect = lower value 0.969 | S. cerevisiae deletion strains, locus YOR069W, strain VPS5, stronger effect = lower value 0.995 | S. cerevisiae deletion strains, locus YOR070C, strain gyp1, stronger effect = lower value 0.995 | S. cerevisiae deletion strains, locus YOR080W, strain dia2, stronger effect = lower value 0.974 | S. cerevisiae deletion strains, locus YOR083W, strain WHI5 (second series), stronger effect = lower value 1.02 | S. cerevisiae deletion strains, locus YOR083W, strain WHI5, stronger effect = lower value 0.999 | S. cerevisiae deletion strains, locus YOR106W, strain vam3, stronger effect = lower value 1.01 | S. cerevisiae deletion strains, locus YOR136W, strain idh2, stronger effect = lower value 0.99 | S. cerevisiae deletion strains, locus YOR144C, strain elg1, stronger effect = lower value 0.994 | S. cerevisiae deletion strains, locus YOR184W, strain ser1, stronger effect = lower value 0.994 | S. cerevisiae deletion strains, locus YOR231W, strain MKK1, stronger effect = lower value 0.988 | S. cerevisiae deletion strains, locus YOR265W, strain rbl2, stronger effect = lower value 1 | S. cerevisiae deletion strains, locus YOR270C, strain vph1, stronger effect = lower value 1 | S. cerevisiae deletion strains, locus YOR290C, strain snf2, stronger effect = lower value 0.986 | S. cerevisiae deletion strains, locus YOR316C, strain cot1, stronger effect = lower value 0.983 | S. cerevisiae deletion strains, locus YPL051W, strain arl3, stronger effect = lower value 0.997 | S. cerevisiae deletion strains, locus YPL055C, strain LGE1, stronger effect = lower value 0.976 and 1.01 | S. cerevisiae deletion strains, locus YPL078C, strain atp4, stronger effect = lower value 0.987 | S. cerevisiae deletion strains, locus YPL106C, strain sse1, stronger effect = lower value 0.972 | S. cerevisiae deletion strains, locus YPL240C, strain hsp82, stronger effect = lower value 0.982 | S. cerevisiae deletion strains, locus YPL241C, strain CIN2, stronger effect = lower value 0.996 | S. cerevisiae deletion strains, locus YPL256C, strain CLN2, stronger effect = lower value 0.954 | S. cerevisiae deletion strains, locus YPR119W, strain clb2, stronger effect = lower value 0.99 | S. cerevisiae deletion strains, locus YPR141C, strain kar3, stronger effect = lower value 0.977 | S. cerevisiae deletion strains, locus YPR163C, strain tif3, stronger effect = lower value 0.997 | S. cerevisiae deletion strains, locus YPR167C, strain met16, stronger effect = lower value 0.997 | S. cerevisiae deletion strains, strain wtn01, stronger effect = lower value 0.992 | S. cerevisiae strains, strain wild type, stronger effect = lower value 0.992
